CHO-K1 Ca antag = M1 antagonist counterscreen hit in parental CHO-K1 cells; ATP-induced calcium, Fluo-8 fluorescence; inhibition, % at 3 µM; hit rate 0.6% among 360,000;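 active means inhibition above a per-plate cutoff, the plate's mean sample inhibition plus 3 SD, cut at about 24% in these data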;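 further: 0% = DMSO plus EC80 ATP and 100% = DMSO alone without ATP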
CHRM1 agonist = agonists of human M1 muscarinic receptor. activation, % at 3 µM. P11229. hit rate 0.33% among 360,000. CHO-K1 hM1, Fluo-8 calcium fluorescence, agonist mode; 0% DMSO, 100% acetylcholine EC100;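 active means activation above the run's mean compound activation plus 3 SD, cut at about 16% in these data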;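 further: peak over basal fluorescence ratio within a 140 s kinetic read after compound addition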
Target sequence (P11229 whole entry, looked up): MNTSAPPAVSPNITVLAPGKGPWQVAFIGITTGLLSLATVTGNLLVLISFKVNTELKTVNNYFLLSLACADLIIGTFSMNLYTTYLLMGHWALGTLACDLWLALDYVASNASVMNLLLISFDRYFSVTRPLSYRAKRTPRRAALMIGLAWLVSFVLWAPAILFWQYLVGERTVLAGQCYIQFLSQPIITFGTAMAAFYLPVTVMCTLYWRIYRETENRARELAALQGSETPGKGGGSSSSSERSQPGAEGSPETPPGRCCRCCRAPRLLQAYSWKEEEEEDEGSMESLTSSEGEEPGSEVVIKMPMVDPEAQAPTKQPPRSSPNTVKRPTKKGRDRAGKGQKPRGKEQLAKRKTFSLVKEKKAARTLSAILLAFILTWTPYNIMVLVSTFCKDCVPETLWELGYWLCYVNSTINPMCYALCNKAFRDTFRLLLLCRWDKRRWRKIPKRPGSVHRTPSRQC
CHRM1 PAM = human CHRM1 positive allosteric modulation; activation, % at 3 µM; AID 588819; CHO-K1 hM1, Fluo-8 calcium fluorescence, ACh EC20; 0% = ACh EC20, 100% = maximal ACh; hit rate 0.088% among 360,000; P11229; in the data active means activation above about 19%, passing the limit was not always enough
M1 antag = blocks human M1 muscarinic receptor; P11229; CHO-K1 hM1, Fluo-8 calcium fluorescence, ACh EC80 antagonist; inhibition, % at 3 µM; hit rate 1.3% among 360,000;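 active means percent inhibition above its own plate's cutoff, namely the mean of that plate's compound wells plus 3 SD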;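 further: peak over basal fluorescence ratio during 140 s after agonist addition; 0% = ACh EC80 plus DMSO and 100% = DMSO alone without agonist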
CHO-K1 Ca PAM = counter-screen for M1 PAMs: effect in parental CHO-K1 cells. ATP EC20, Fluo-8 calcium fluorescence; 0% at ATP EC20, 100% at ATP max. activation, % at 3 µM. hit rate 0.02% among 360,000. AID 602247;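 active means activation above the run cutoff, the mean activation of all test compounds plus 3 SD, cut at about 40% in these data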;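 further: peak over basal fluorescence ratio in a 140 s read after ATP addition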
M1 ag parental = counter-screen for M1 agonists: effect in parental CHO-K1 cells; Fluo-8 calcium fluorescence; scaled to maximal ATP response, vehicle zero; activation, % at 3 µM; hit rate 0.48% among 360,000; AID 602248; in the data active means activation above about 15%;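 further: untransfected CHO-K1 host cells lacking M1 receptor as counterscreen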
The depositor's hits bear a star; . = no result given. The list is not random: actives were taken first. Their share in the collection is about 2.3%.

SMILES	CHO-K1 Ca antag	CHRM1 agonist	CHRM1 PAM	M1 antag	CHO-K1 Ca PAM	M1 ag parental
CCCNC(=O)c1cc(C2CCCCN2C(=O)CCCc2ccccc2)on1 (centres undefined)	25*	-6	-10	10	-24	1
COc1ccccc1NS(=O)(=O)c1cccc(NC(=O)Nc2ccccc2)c1	37*	6	-21	59*	-9	18*
CC#CC[N+](C)(C)CCCCCCCCCC	4	-8	-19	57*	-1	1
O=C(Nc1c(F)cccc1F)c1cnc(N2CCN(c3ccccn3)CC2)c2ccccc12	30*	-1	-5	21	-9	5
C[C@H](NC(=O)[C@@H]1Cc2ccccc2CN1)C(=O)NCC1CCCO1 (some centres undefined)	-2	-1	9	-6	-4	1
CC(C)c1ccc(CN2CCC(C)(Oc3ccc(Cl)cc3)C2)cc1 (centres undefined)	-8	-6	6	-9	18	1
O=C(CN1CCC(Cc2ccccc2)CC1)NC(=O)NCc1ccco1	-17	-3	20*	-32	14	0
CCCc1cc(C(=O)N(C)CC(=O)Nc2ccc(OCC)c(OCC)c2)sc1C	16	1	17	-11	-11	-1
O=C(CSc1nnc(-c2cccs2)n1-c1ccccc1)N1CCOCC1	35*	-1	-8	23	-24	0
Cc1ccccc1-c1cc2nc(Oc3cccc(F)c3)n(C)c(=O)c2s1	-12	-4	0	-10	12	0
CCCCCC(O)(CCN1CCCCC1)c1ccc(OCC)cc1 (centres undefined)	2	-14	-32	99*	-4	1
CSc1nc(S(C)(=O)=O)nc2[nH]c(=O)[nH]c12	-12	-2	11	-13	14	1
COc1ccc(NC(=O)C2(C)CCN2C)cc1OC (centres undefined)	13	-2	1	0	9	1
O=C1c2cccc3cccc(c23)C(=O)N1CCCc1n[nH]c(=S)n1-c1ccccc1	17	0	-8	31*	-10	0
CCCN1C(=O)/C(=C/c2ccc(N3CCCC3)c(C)c2)NC1=S	60*	47*	-8	59*	0	54*
CC(C)CC(=O)N1CC=CC[C@@H](c2ccc(Cl)cc2)N(Cc2ccc(Cl)cc2)C(=O)[C@@H]1Cc1ccccc1	-13	-4	1	-6	7	1
CN1CCN(S(=O)(=O)c2cccc(C(=O)N(Cc3nnc(-c4ccccc4Cl)o3)C3CC3)c2)CC1	4	-1	5	-7	-3	17*
CCC(C)N1CCC(Oc2ccc(C(=O)NCc3ccccn3)cc2)CC1 (centres undefined)	-7	-5	-12	20	6	1
Cc1sc2cc(-c3cccc([N+](=O)[O-])c3)c(-c3cccc([N+](=O)[O-])c3)c[n+]2c1C	-6	-10	-22	32*	11	0
Cc1cccc(N2C(=O)c3cccc4cccc(c34)C2=O)c1	-16	-1	11	-16	14	0
N=C1c2ccccc2CN1c1ccc(S(=O)(=O)N2CCCCC2)cc1	-1	-7	-24	74*	-5	2
COCCCN1C(=O)c2ccc(C(=O)OCC(=O)N(CCC#N)c3cc(C)cc(C)c3)cc2C1=O	-2	-6	7	-7	3	1
O=C(NC1CCN(Cc2ccccc2)CC1)C1COc2ccccc2O1 (centres undefined)	3	-7	-22	83*	-5	0
COc1cccc(C(O)c2nc(-c3cccc(F)c3)cs2)c1 (centres undefined)	1	0	3	-7	9	0
COc1ccc(-c2n(CC(=O)OC3CC(C)CCC3C(C)C)c3ccccc3[n+]2C)cc1 (centres undefined)	24*	-10	-24	28*	-4	6
SMILES	CHO-K1 Ca antag	CHRM1 agonist	CHRM1 PAM	M1 antag	CHO-K1 Ca PAM	M1 ag parental
CN(C)CCCNc1nc2cc(-c3cnn(Cc4ccccc4)c3)sc2c(=O)n1C	2	-1	4	-8	-7	0
COc1ccc(CCNC(=O)c2cc3c(=O)n4ccccc4nc3n(Cc3ccco3)c2=N)cc1OC	28*	-3	0	0	14	3
CCOc1ccc2oc(C(=O)NCC3CCCO3)c(C)c2c1 (centres undefined)	3	-2	0	25*	-20	0
Nc1nonc1-n1nnc(C(=O)N/N=C/c2cccnc2)c1CSc1ccccc1	6	0	-8	-4	-3	7
CC1CCN(c2c(NCC3CCC(C(=O)N4CCCCC4)CC3)c(=O)c2=O)CC1 (centres undefined)	28*	-2	-8	21	-7	0
NCCC(=O)N1c2ccccc2Sc2ccc(Cl)cc21	5	-8	-30	91*	10	1
Cc1cc(C(=O)CCl)c(C)n1CCc1ccc(Cl)cc1	-3	-3	-11	33*	9	1
O=C(NC(=S)NNC(=O)c1ccco1)c1ccc(Br)cc1	-2	25*	2	-4	6	18*
Cc1ccccc1NC(=O)Cc1nc(COC(=O)c2ccc(S(C)(=O)=O)c([N+](=O)[O-])c2)cs1	5	-5	-26	34*	-10	4
CCOC(=O)[C@]12CCC=C1N(Cc1cccc3ccccc13)C(=O)[C@H](CC(=O)NCc1ccc(OC)c(OC)c1)C2	-22	.	.	.	-4	3
Nc1c(Cl)cc(-c2csc(N3CCCC3c3nc4cc(Cl)c(N5CCCCC5)cc4n3CCCO)n2)cc1Cl (centres undefined)	-8	-5	0	-5	4	1
CCOC(=O)N1CCN(C(=O)/C=C/c2c(C)nn(-c3ccc(F)cc3)c2Cl)CC1	-10	0	5	2	19	0
Cc1ccc(C(=O)OCc2nc3ccccc3s2)o1	3	-2	5	-1	5	16*
CC(C)(C)c1cc(=O)[nH]c(SCc2ccccc2Cl)n1	-8	-9	4	-6	-1	0
CCCCNC(=O)C1(C)CCN1C(=O)c1cc(C)n(C(C)(C)C)n1 (centres undefined)	-13	-1	-6	12	17	1
CCOC(=O)N1CCN(Cc2cn[nH]c2-c2cc3ccccc3o2)CC1	-14	-3	-11	23	-8	6
